Screening results deposited in PubChem by several laboratories.
In the library only some 3.2% were active in any assay of this set; here they are far more common.
ERb coact inh – blocks coactivator binding to human estrogen receptor beta. Q92731. TR-FRET ER-beta LBD / SRC1-Cy5 peptide binding; receptor agonist-loaded with 1 µM estradiol. inhibition, % at 25.6 µM. 86,000 compounds, 1.3% hits;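 active means compounds whose percent inhibition of the receptor-coactivator binding signal exceeds about 50% in the single-dose screen, limit read from the data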;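 further: 0% = receptor plus peptide wells without compound and 100% = peptide-only wells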
ERa SRC1 inh – blocks coactivator binding to human estrogen receptor alpha | TR-FRET ER-alpha LBD / SRC-1 peptide, estradiol-bound | 86,000 compounds, 1.7% hits | P03372 | inhibition, % at 25.6 µM; in the data active means inhibition above about 50%;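 further: 0% = receptor plus peptide control and 100% = peptide only without receptor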
Target sequence (P03372 whole entry, looked up, the tested form may be a part): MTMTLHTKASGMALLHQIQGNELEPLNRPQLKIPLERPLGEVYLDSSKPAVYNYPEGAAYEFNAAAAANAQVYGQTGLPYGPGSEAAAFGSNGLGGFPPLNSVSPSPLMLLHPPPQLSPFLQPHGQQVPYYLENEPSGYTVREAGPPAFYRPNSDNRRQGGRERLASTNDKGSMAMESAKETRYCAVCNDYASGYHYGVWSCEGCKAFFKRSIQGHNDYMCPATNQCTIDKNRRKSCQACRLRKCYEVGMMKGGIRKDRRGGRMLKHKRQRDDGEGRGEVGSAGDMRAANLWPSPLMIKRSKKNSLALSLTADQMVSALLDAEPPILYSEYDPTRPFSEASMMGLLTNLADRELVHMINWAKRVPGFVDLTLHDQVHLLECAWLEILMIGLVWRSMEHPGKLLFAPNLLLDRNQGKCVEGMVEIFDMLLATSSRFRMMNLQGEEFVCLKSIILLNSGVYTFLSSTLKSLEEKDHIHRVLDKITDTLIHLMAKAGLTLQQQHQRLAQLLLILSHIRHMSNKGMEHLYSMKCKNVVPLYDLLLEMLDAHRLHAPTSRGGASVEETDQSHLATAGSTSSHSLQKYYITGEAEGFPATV
ERa coact pot – enhances coactivator binding to human estrogen receptor alpha; TR-FRET ERalpha-LBD/SRC-Cy5 coactivator binding, 2 h; 100 = basal binding, no effect; 86,000 compounds, 1.3% hits; coactivator binding (% of control), % at 25.6 µM; P03372; AID 639; in the data active means activity above about 200%;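 further: binding measured in presence of low estradiol as agonist stimulus; 0% = peptide alone without receptor and 100% = receptor with peptide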
FAK inh – inhibitors of human focal adhesion kinase. biochemical FAK kinase activity assay. inhibition, %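 (tested at 7 µM)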. 97,000 compounds, 0.84% hits. AID 727; in the data active means inhibition above about 19%;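 further: 0% = DMSO and 100% = reference compound high control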
Starred values were filed as active, the others as inactive; nt = no result given; [ ] = another dose, or the depositor's remark.

SMILES	ERb coact inh	ERa SRC1 inh	ERa coact pot	FAK inh
CCOC(=O)C1=c2/c(=C/c3ccccc3OC)c(N)c(C#N)n2C(=O)C(c2ccccc2OC)S1 (configuration not stated)	52*	63*	129	-1
CC(C#N)Sc1nc2ccccc2c(=O)n1-c1ccccc1 (configuration not stated)	-7	6	82	nt
Cc1oc(-c2ccc(Cl)cc2)cc1-c1nn2c(-c3ccco3)nnc2s1	45	46	95	nt
O=C(CS(=O)(=O)c1cn(Cc2ccc(Cl)cc2)c2ccccc12)N1CCCC1	51*[fluorescence artefact?]	12	86	1
CC(C)OC(=O)CSc1nnc(-c2ccc(C(C)(C)C)cc2)n1N	-2	98*[fluorescence artefact?]	111	-4
Cc1csc(NC(=O)c2ccccc2[N+](=O)[O-])n1	nt	nt	nt	-1
Cc1oc(-c2ccc(F)cc2)cc1-c1nn2c(-c3ccoc3C)nnc2s1	63*	79*[fluorescence artefact?]	67	nt
Cc1ccc(NC(=S)N2CCN(C3CCCCC3)CC2)cc1	nt	nt	nt	1
CCOC(=O)C1=C(C)NC(=O)NC1/C(C)=C/c1ccccc1 (configuration not stated)	2	-2	127	nt
COc1nc(-c2ccc(Cl)cc2)ccc1-c1noc(-c2ccncc2)n1	41	65*[fluorescence artefact?]	369*[fluorescence artefact?]	1
c1ccc(-c2nc(C3CCCCC3)no2)cc1	68*	-9	99	0
Cc1ccc(-c2nc3ccccc3s2)cc1S(=O)(=O)N1CCCC1	-5	1	72	1
COc1ccc(NC(=O)CSc2nnc(-c3ccccc3)n2N)cc1	0	4	132	-1
CC(C)c1nc(SCC(=O)Nc2ccc(N3CCOCC3)cc2)c2ccccc2n1	-23	-24	105	34*
Cc1cnc(C(=O)OCC(=O)c2csc(N3CCCCC3)n2)cn1	57*	54*[fluorescence artefact?]	51	9
Cc1nn(CC(=O)Nc2cccnc2N2CCOCC2)c(=O)c2ccccc12	-2	-3	110	nt
Cc1nnc(SCCn2c(N3CC(C)CC(C)C3)nc3c2c(=O)[nH]c(=O)n3C)s1 (configuration not stated)	5	-4	108	2
Cc1cc2cc(CNC(=O)c3ccc(S(=O)(=O)N4CCCCC4)cc3)ccc2n1C	46	23	404*[fluorescence artefact?]	-28
C=CCn1c(SCc2cc(=O)n3ccsc3n2)nc2sc(C)c(C)c2c1=O	33	57*[fluorescence artefact?]	72	nt
CN(C)c1ccc(N=Cc2ccco2)cc1	70*	29	66	5
CCC(C)Sc1nc2c(cnn2-c2ccc(C)cc2)c(=O)[nH]1 (configuration not stated)	43	4	526*[fluorescence artefact?]	-3
O=C(Nc1nccs1)C1C2/C=C\CCCCC21 (configuration not stated)	-22	-24	107	4
COc1ccc(NC(=O)c2sc3cc(C(F)(F)F)cnc3c2-c2cccs2)cc1	27	34	233*[fluorescence artefact?]	-31
Cc1onc(-c2c(F)cccc2Cl)c1C(=O)OCC(=O)NCc1ccco1	33	52*	79	2
COC(=O)c1ccc(CSc2nc3c(c(=O)n2-c2ccc(C)cc2)SCC3)o1	27	21	336*[fluorescence artefact?]	nt
SMILES	ERb coact inh	ERa SRC1 inh	ERa coact pot	FAK inh
O=C(CSc1ccc(Cl)cc1)c1ccco1	81*	80*[fluorescence artefact?]	76	9
Cc1cc(-c2nn3c(-c4ccccc4)nnc3s2)c2ccccc2n1	36	73*	98	16
C=CCN1C(=O)NC2(O)C(=O)c3ccccc3C12O (configuration not stated)	-10	-12	115	-4
O=C(CN1CCN(c2ccc(F)cc2)CC1)c1ccc2c(c1)OCO2	nt	nt	nt	-3
COc1ccc(C(C)C)cc1S(=O)(=O)Nc1ccc(Cl)cn1	74*[fluorescence artefact?]	-2	134	-3
O=C(COc1ccccc1)Nc1cccc(-c2nnc(-c3ccccc3)o2)c1	10	2	125	nt
CCNC(=O)C1CC(=O)N(c2ccc(Br)cc2)C1 (configuration not stated)	-10	-2	116	-4
O=C(Cn1ncc2c1-c1ccccc1OC2)Nc1ccc(S(=O)(=O)N2CCCCC2)cc1	-1	2	102	-3
O=C(Nc1ccc(N2CCN(c3ccc(O)cc3)CC2)cc1)Oc1ccccc1	57*[fluorescence artefact?]	95*[fluorescence artefact?]	30	7
O=C(Nc1cccc(-c2cn3cccnc3n2)c1)c1ccc2c(c1)OCO2	10	60*	116	10
Cc1ccc(C2C(C#N)=C(N)Oc3c2sc2ccccc32)o1 (configuration not stated)	70*[fluorescence artefact?]	70*[fluorescence artefact?]	74	7
CCOC(=O)c1[nH]c(COC(=O)CCOc2ccccc2OC)c(C(=O)OCC)c1C	nt	nt	nt	1
Cc1cc(=O)oc2cc(OCc3cc4c(cc3Cl)OCO4)ccc12	nt	nt	nt	1
CN(Cc1ccccc1)S(=O)(=O)c1ccc(S(=O)(=O)N2CCN(CCC#N)CC2)cc1	-8	0	110	2
CCc1nnc2sc(-c3ccc(NC(=O)CSc4ccc(Cl)cc4)cc3)nn12	-2	31	225*[fluorescence artefact?]	1
CC(=O)c1ccc(NC2=C(N3CCOCC3)C(=O)c3ccccc3C2=O)cc1	nt	nt	nt	11
CCOc1ncccc1C(=O)OCC(=O)Nc1cc(C(=O)OC)ccc1C(=O)OC	19	-4	372*[fluorescence artefact?]	nt
N=c1c(C(=O)NCc2ccco2)cc2c(=O)n3ccccc3nc2n1Cc1ccccc1	35	47	72	0
CCN(CC(=O)NC1CCCCCC1)S(=O)(=O)c1ccccc1	5	6	109	3
N#Cc1ccsc1NC(=O)CN1CCCCCC1	nt	nt	nt	-1
CCCSc1nc(SCC(=O)NCc2ccccc2)c2c3c(sc2n1)COC(C)(CC)C3 (configuration not stated)	-2	-16	298*[fluorescence artefact?]	-3
CC1=NN(c2ccccc2)C(=O)/C1=C\N1CC(C)OC(C)C1 (configuration not stated)	nt	nt	nt	-5
C[C@]12CC[C@@H]3c4ccc(O)cc4C(=O)C[C@H]3[C@@H]1CC[C@@H]2O	1	3	705*	nt
COc1cc(-c2nnc3sc(-c4ccccn4)nn23)cc(OC)c1OC	0	-1	110	nt
CCc1cc2c(=O)c(-c3ccc4c(c3)OCCO4)coc2cc1OC(=O)c1ccco1	58*[fluorescence artefact?]	70*[fluorescence artefact?]	213*[fluorescence artefact?]	3
SMILES	ERb coact inh	ERa SRC1 inh	ERa coact pot	FAK inh
Cc1cc(NC(=O)c2cncc(Br)c2)no1	9	4	102	-1
CN(C)c1ccc(/C=C/C(O)=C2/C(=O)N(C)C3(C)CC2c2ccccc2O3)cc1 (configuration not stated)	60*[fluorescence artefact?]	74*[fluorescence artefact?]	27	0
COCN(C#N)c1nc(OC)nc(OC)n1	55*[fluorescence artefact?]	10	110	nt
O=S(=O)(c1ccc(Cl)c(C(F)(F)F)c1)N1CCN(CC(O)COCC2CCCO2)CC1 (configuration not stated)	7	-1	132	nt
CCOc1ccc2nc(NC(NC(=O)CC)(C(=O)OC)C(F)(F)F)sc2c1 (configuration not stated)	-3	-8	112	nt
Cc1nc2ccc(Cl)cc2nc(C)/c1=N\O	-5	-5	108	0
CCOc1cc(N2CCOCC2)c(OCC)cc1NC1=NCCCCC1	70*[fluorescence artefact?]	44	69	-6
